Bioassay records: PubChem BioAssay, several laboratories
Efflux pump mplx = inhibitors of Candida efflux pumps in yeast, primary screen, S. cerevisiae, Nile Red, multiplex | S. cerevisiae Candida pump triplex | inhibition, % at 10 µM | 330,000 tested, 0.44% active;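 active means plate passing quality check with inhibition over a set limit, or well fluorescence over plate mean plus 4 SD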;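 further: Nile Red retained in pooled yeast measured as flow cytometry median fluorescence; 0% = buffer negative control and 100% = Enniatin B positive control; higher means more Nile Red kept so more efflux inhibition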
Rce1 inhib = yeast Rce1p protease inhibitors, primary screen, biochemical, fluorescence, cell-free homogeneous; yeast membranes, quenched prenylated peptide cleavage fluorescence; AID 2563, 2010; CAAX prenyl protease 2 (Saccharomyces cerevisiae (strain ATCC 204508 / S288c)), Q03530; calls only; 290,000 tested, 0.27% active;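 active means fall in fluorescence gain of 50% or more versus controls, with final raw signal at or below 3038400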;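 further: plate controls were neutral control wells for no effect and wells lacking membranes for full effect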
GC-B act = human GC-B receptor activators, primary screen, HEK293 GC-B cells, cGMP TR-FRET, EC30 CNP. 0% at EC30 CNP, 100% saturating CNP. Atrial natriuretic peptide receptor 2 (Homo sapiens), P20594. activation, % at 10 µM. 370,000 tested, 0.11% active;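 active means activation at 10 µM reaching about 35% in either raw or pattern-adjusted values, limit read from the data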
NSD2 HMT inh = NSD2 histone methyltransferase inhibitors, primary screen, biochemical, AlphaScreen, single concentration, set 2; NSD2 peptide methylation, 120 min; inhibition, % at 12.5 µM; 310,000 tested, 0.54% active; in the data active means inhibition above about 50%
NPR1 activator = GC-A stimulated cGMP production enhancers – HEK293 GC-A cells, cGMP TR-FRET, EC30 ANP, primary screen. activation, % at 10 µM. 370,000 tested, 0.14% active. Atrial natriuretic peptide receptor 1 (Homo sapiens), P16066. 0% at EC30 ANP, 100% saturating ANP; in the data active means activation above about 40%
V-ATPase pH = regulators of yeast V-ATPase proton pumping, primary screen, pHLuorin cytosolic pH fluorescence; 350,000 tested, 0.37% active; response, % at 10 µM; AID 504577, 2011; S. cerevisiae; in the data active means response mostly above about 7.3%, no sharp cut-off; inactive means mostly below about 5.4%; further: actives read high
Active calls of the source: *; i = inactive; · = not tested or not shown; + = active, no number. Hits are enriched below; roughly 1.6% of the tested compounds scored in any of these assays.

SMILES	Efflux pump mplx	Rce1 inhib	GC-B act	NSD2 HMT inh	NPR1 activator	V-ATPase pH
Cc1ccc(OCCn2c3ccccc3n3nc(C)c(=O)nc23)cc1	0	+	-4	2	-7	1
Cc1cccc(C)c1NC(=O)NN(C(=O)c1ccccc1)C(C)(C)C	0	i	5	-4	2	0
COc1ccc(CN2CC(=O)N(c3cccc(Cl)c3)C2=S)cc1OC	0	i	2	·	44*	-1
c1ccc(CNc2nc(NCc3ccccc3)c3ccccc3n2)cc1	0	+	·	0	·	-1
CCN(CC)CCN(C(=O)c1cc2ccccc2cc1OC)c1nc2ccc(F)cc2s1	0	+	-6	6	-10	0
O=C(N/N=C\c1ccc(F)cc1)c1ccc(F)cc1	0	i	-2	-3	1	2
C=CCNC(=O)CSc1nc2c(c(=O)[nH]1)CCCC2	·	·	1	-3	-1	·
C[C@H](O)[C@@H]1CN2CCc3ccc(-c4ccc5c(c4)OCO5)cc3[C@@H]2C[C@@H]1N(C)C(=O)Nc1ccccc1	·	·	-6	·	-4	·
Cc1nn(-c2ccccc2)c2sc(C(=O)NC3CCCCCCC3)cc12	·	·	13	28	5	·
Cc1csc(NC(=O)c2ccc(COc3cccc(F)c3)o2)n1	·	·	23	·	20	·
CC(C)CC(=O)c1c[nH]c(C(=O)NCCCn2ccnc2)c1	0	i	5	0	4	1
C[C@H](CO)N1C[C@H](C)[C@@H](CN(C)C(=O)Nc2ccc(C(F)(F)F)cc2)Oc2ccc(NS(=O)(=O)c3ccc(F)cc3)cc2C1=O	1	·	3	·	1	-1
CC(C)(C)OC(=O)N[C@@H](Cc1c[nH]c2ccccc12)c1nnc(SCC(N)=O)o1	0	i	6	-1	-5	2
CCN1C(=O)/C(=C/c2ccc(C)s2)NC1=S	0	i	38*	25	35	2
CC1=C(C)/C(=N\OS(=O)(=O)c2ccc(C)cc2)C=CC1=O	1	·	8	3	5	10*
CN(C)S(=O)(=O)c1cccc(-n2sc3ccccc3c2=O)c1	136*	·	5	·	4	-3
Cc1ccc(NC(=S)N(CCN(C)C)Cc2cccs2)c(C)c1	0	i	1	4	2	3
C=CCN1/C(=C(\C#N)C2=NS(=O)(=O)c3ccccc32)N(C)c2ccccc21	-5	i	1	1	3	24*
COc1ccc(S[C@]2(C(=O)N3CCN(C(C)=O)CC3)CC(=O)N(C(=O)Nc3ccc(C)c(Cl)c3)[C@@H]2c2ccc(OC)cc2)cc1	·	·	8	·	4	·
CCC(COC)NC(=O)CCc1nnc(Cc2cccc(C(F)(F)F)c2)o1 (stereo not given)	0	+	-2	-116	2	-1
O=C(c1ccc(=O)oc1)N1CCCc2ccccc21	0	i	6	92*	8	-6
CCN(CC)c1nc(N)c2c(N)nc(OC)cc2c1C#N	1	+	4	·	9	-2
Cc1ccc(-c2csc(N3CCN(CCCn4c(C(F)(F)F)nc5ccccc54)CC3)n2)cc1	0	i	0	·	-2	1
O=C1NC(Cc2ccc(O)cc2)c2nc3ccc(Cl)cc3c(=O)n2-c2cc3ccccc3cc21 (stereo not given)	·	·	57*	·	-1	2
O=C1C(Cc2c[nH]c3ccccc23)NC(=S)N1Cc1ccccc1 (stereo not given)	0	+	-2	10	0	-1
Cc1ccc2nc3c(cc(S(=O)(=O)c4ccccc4)c(=N)n3Cc3ccco3)c(=O)n2c1	0	i	-1	1	4	-3
CCn1c(COc2ccc(Cl)cc2)nnc1SCC(=O)Nc1ccc(Oc2ccccc2)cc1	·	·	-6	-5	-2	·
CSCCC(NC(=O)c1cccc(C)c1)C(=O)OCC(=O)N1CCOCC1 (stereo not given)	·	·	·	-2	·	·
COc1ccc(CNC(=O)c2ccccc2NS(C)(=O)=O)cc1	0	+	8	-2	0	2
COc1ccc(Cc2nc3ccc(C(=O)N4CCCC4)cc3o2)cc1	0	+	-4	·	1	-4
